Consider five compounds from PubChem BioAssay AID2116 (The Scripps Research Institute Molecular Screening Center, 2009).

The subject of this assay is HEK Patch Clamp Assay. As to the kind of experiment: activators of mucolipin-3 and mucolipin-2 – cell-based, patch clamp, Fura-2 profiling panel (AID 2116). Particulars: HEK293 cells expressing TRPML3-YFP; patch clamp current at -80 mV. (In patch-clamp work, channel activity is measured electrically.)

Activity calls are given as the source filed them. How the calls were made is not given here.

`O=S(=O)(Nc1ccccc1N1CCCCC1)c1ccc(Cl)s1`: the current density was -0.004 nA/pF and the outcome was “inactive; no effect on six other TRP channels”.

Take `Cc1ccc(N2CCN(S(=O)(=O)N3CCCCC3)CC2)c(C)c1`: the current density was -0.007 nA/pF and the outcome is “inactive; no effect on six other TRP channels”.

Take `O=S(=O)(Nc1ccccc1N1CCOCC1)c1ccc(Cl)s1`: the current density was -0.005 nA/pF and the outcome was “inactive; no effect on six other TRP channels”.

On to `Cc1ccc(S(=O)(=O)Nc2ccccc2-c2ccccc2)cc1`, for which the current density was -0.003 nA/pF and the outcome is “inactive; no effect on six other TRP channels”.

On to `O=S(=O)(NC1CCCCC1N1CCOCC1)c1ccc(Cl)cc1` (stereo not given), for which the current density was -0.003 nA/pF and the outcome was “inactive; no effect on six other TRP channels”.
